PPC-1+TRAIL kill = compounds killing PPC-1 cancer cells with TRAIL present (potentiator screen, no TRAIL-free arm) | PPC-1 cells + TRAIL, ATPLite viability luminescence | cell killing (% activity), % at 4 µM or 5 µM | hit rate 0.41% among 220,000 | AID 1443;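 active = cell killing above 50% in the first pass at 4 µM, then a duplicate retest at 5 µM averaging 50% or more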;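 also: plate controls were cells with TRAIL plus DMSO for no effect and medium-only wells lacking cells for full effect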
HSP90 inh = HSP90 refolding inhibition in rabbit reticulocyte lysate. luciferase refolding luminescence, 3 h. hit rate 0.91% among 290,000. inhibition, % at 5.6 µM;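 active = inhibition above the screen-wide mean plus 3 SD, computed separately per campaign, cut at about 16% in these data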;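 also: 0% = DMSO wells and 100% = 60 µM geldanamycin wells; inhibitors lower the luminescence because luciferase stays unfolded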
STAT3 blocker = STAT3 signaling inhibition | hit rate 0.89% among 190,000 | inhibition, % at 5.5 µM | U3A cells, IL-6 STAT3-luciferase reporter, luminescence; host cell line lacks STAT1;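 active = inhibition above the mean inhibition across all screened compounds plus 3 SD, cut at about 44% in these data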;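 also: 0% = DMSO only wells and 100% = 100 µM nifuroxazide control wells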
STAT1 blocker = reduces IFN-gamma driven STAT1 reporter signal. hit rate 0.35% among 200,000. AID 920. inhibition, % at 5.5 µM. NIH 3T3 STAT1-luciferase reporter, luminescence;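 active = inhibition above a set limit, the mean inhibition across all tested compounds plus 3 SD, cut at about 34% in these data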;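 also: 0% = IFN-gamma with DMSO and 100% = IFN-gamma with 300 µM nifuroxazide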
HSF1 inhib = HSF1 inhibition; NIH3T3-HGL HSE-luciferase, MG132-induced, luminescence 8 h; hits give low values; activity change, negative = inhibition, % at 7.5 µM (by protocol); hit rate 0.77% among 300,000;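 active = more than half of replicate wells show activity change below -50%, luminescence cut by over half; inconclusive = some wells, but at most half, below -50%; inactive = no replicate well below -50%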;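 also: luciferase reports HSF-1 transcriptional activity via heat shock element; 0% = median of DMSO wells and -100% = zero luminescence signal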
C8 TRAIL sens = sensitizes caspase-8 expressing cells to TRAIL; hit rate 1% among 360,000; AID 624354; NB7+C8 cells + TRAIL, ATPlite viability luminescence; inhibition (viability loss, TRAIL sensitization), % at 10 µM;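 active = compounds causing at least 50% loss of cell viability in the single-dose screen, relative to plate controls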
HSP90 confirm = HSP90 inhibition, confirmation assay; shares compounds with HSP90 inh; rabbit reticulocyte lysate, luciferase refolding luminescence, 3 h; inhibition, % at 5.9 µM; hit rate 64% among 2,300; AID 1846; in the data active = inhibition above about 18%;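 also: 0% = vehicle wells and 100% = reference inhibitor wells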
FLuc counter = counter-screen for HSP90 inhibitors: inhibitors of firefly luciferase. shares compounds with HSP90 inh. hit rate 48% among 2,300. purified native firefly luciferase, luminescence. inhibition, % at 5.9 µM;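 active = inhibition above the mean inhibition of all tested sample wells plus 3 SD, cut at about 10% in these data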;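 also: 0% = DMSO with luciferase and 100% = wells lacking luciferase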
Target sequence (P08659 whole entry, looked up): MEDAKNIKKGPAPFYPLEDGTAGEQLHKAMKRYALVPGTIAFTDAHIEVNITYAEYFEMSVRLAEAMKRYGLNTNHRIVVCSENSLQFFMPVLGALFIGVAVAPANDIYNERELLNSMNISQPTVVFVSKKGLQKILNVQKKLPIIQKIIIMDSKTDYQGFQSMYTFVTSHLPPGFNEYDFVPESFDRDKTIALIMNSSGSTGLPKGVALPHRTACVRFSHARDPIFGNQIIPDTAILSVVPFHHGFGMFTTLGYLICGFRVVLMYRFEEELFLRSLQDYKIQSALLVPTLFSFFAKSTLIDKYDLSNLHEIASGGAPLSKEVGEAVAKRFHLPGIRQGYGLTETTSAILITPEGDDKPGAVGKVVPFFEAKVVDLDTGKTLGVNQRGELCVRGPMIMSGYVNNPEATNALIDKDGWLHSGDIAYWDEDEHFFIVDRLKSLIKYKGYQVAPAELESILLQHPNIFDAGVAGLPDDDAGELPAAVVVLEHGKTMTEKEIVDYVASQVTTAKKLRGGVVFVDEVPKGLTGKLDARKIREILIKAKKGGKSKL
Numbers without * were called inactive. Sampled rows, rich in hits. Any-hit rate of the full collection: about 2.4%.

Screening Cc1cc(N2CCC(C)CC2)n2nc(C)c(-c3ccccc3)c2n1 returned PPC-1+TRAIL kill 12.7, HSP90 inh 0.5, STAT3 blocker -6.2, STAT1 blocker 2.3, HSF1 inhib 4.4 and C8 TRAIL sens 17.2.
For COc1ccc(-c2coc3cc(OC)ccc3c2=O)cc1 the results were C8 TRAIL sens 32.1.
For CN1C(=O)C2(C(C#N)=C(N)N(c3ccc(Cl)cc3)C3=C2C(=O)CC(C)(C)C3)c2ccccc21 (stereo not given) the results were PPC-1+TRAIL kill 26.1, HSP90 inh 36.7*, STAT3 blocker 2.6, STAT1 blocker -1.4, C8 TRAIL sens -6.2, HSP90 confirm -2.7 and FLuc counter -5.2.
Cc1ccnc(SC2CC(=O)N(c3ccc(C(C)C)cc3)C2=O)n1 (stereo not given) was read as HSP90 inh 32.3*, HSF1 inhib -2.4, C8 TRAIL sens -8.9, HSP90 confirm -6.9 and FLuc counter -5.1.
`COc1ccc(-c2cc3nc(CCl)[nH]c(=O)c3s2)cc1` gave HSP90 inh 49.8*, HSF1 inhib -8.0, C8 TRAIL sens 90.8*, HSP90 confirm 56.5* and FLuc counter 59.3*.
Screening CC(C)C[C@H]1CN(CCCC[C@@H]2CNC(=O)C(=O)N2CCc2ccccc2)C(=O)C(=O)N1Cc1ccccc1 returned C8 TRAIL sens 21.1.
COC(=O)c1ccccc1NC1=C/C(=N\S(=O)(=O)c2ccc(C(=O)O)cc2)c2ccccc2C1=O was read as HSP90 inh 77.4*, HSF1 inhib -1.0, C8 TRAIL sens 69.0*, HSP90 confirm 92.1* and FLuc counter 2.8.
For COc1cccc(NC(=O)c2cc3ccccc3o/c2=N\O)c1 the results were HSP90 inh 48.2*, HSF1 inhib 43.7, C8 TRAIL sens 55.0*, HSP90 confirm 65.6* and FLuc counter 62.9*.
`Cc1cccc(OCC(=O)Nc2nnc(-c3ccco3)s2)c1` gave PPC-1+TRAIL kill 11.2, HSP90 inh -3.8, STAT3 blocker 8.8, STAT1 blocker -4.8, HSF1 inhib 4.8 and C8 TRAIL sens -11.6.
For Cc1ccc(S(=O)(=O)/N=C2\C=C(Nc3cccc(C(=O)O)c3)C(=O)c3ccccc32)cc1 the results were HSP90 inh 96.0*, HSF1 inhib 26.1, C8 TRAIL sens 40.5, HSP90 confirm 92.0* and FLuc counter -8.3.
Nc1cc2nsnc2cc1Br was read as PPC-1+TRAIL kill 0.0, HSP90 inh 24.7*, STAT3 blocker 24.5, STAT1 blocker 10.8, HSF1 inhib -1.4, C8 TRAIL sens 95.7*, HSP90 confirm 14.0 and FLuc counter -4.7.
`O=C(O)c1ccc(N/N=C/c2cn(Cc3ccc(F)cc3)c3ccccc23)cc1` gave PPC-1+TRAIL kill 3.6, HSP90 inh 39.9*, HSF1 inhib -68.7*, C8 TRAIL sens -7.1, HSP90 confirm 39.2* and FLuc counter 24.6*.
For C[C@@H]1CN([C@@H](C)CO)C(=O)CCCn2nncc2CO[C@H]1CN(C)C(=O)c1ccccc1 the results were C8 TRAIL sens -3.0.
For Cc1cc(N2CCCCC2)n2ncc(-c3ccccc3)c2n1 the results were PPC-1+TRAIL kill 37.1, HSP90 inh 36.7*, STAT3 blocker 48.4*, STAT1 blocker -12.1, HSF1 inhib -5.0, C8 TRAIL sens 48.0*, HSP90 confirm 50.4* and FLuc counter 54.2*.
Screening COc1cccc(-c2oc3c(c2C(=O)OCCN(C)C)C(O)CCC3)c1 (stereo not given) returned C8 TRAIL sens 8.1.
For c1cc2c(cc1Nc1nc(-c3ccc4c(c3)OCO4)cs1)OCCO2 the results were PPC-1+TRAIL kill -3.4, HSP90 inh 37.4*, STAT3 blocker 9.4, STAT1 blocker -40.1, HSF1 inhib 8.7, C8 TRAIL sens 3.7, HSP90 confirm 23.5* and FLuc counter -9.8.
Screening COc1ccc(NC(=O)CCN(c2ccc(OC)cc2)S(=O)(=O)c2ccc(C)c(C)c2)cc1 returned C8 TRAIL sens -2.4.
Cc1cc(N2CCC(C)CC2)n2ncc(-c3ccccc3)c2n1 was read as PPC-1+TRAIL kill 6.6, HSP90 inh 44.7*, STAT3 blocker 28.6, STAT1 blocker -35.2, HSF1 inhib -78.8*, C8 TRAIL sens 25.1, HSP90 confirm 58.7* and FLuc counter 56.3*.
For CCN(CC)S(=O)(=O)c1ccc(-c2cn3ccccc3n2)cc1 the results were C8 TRAIL sens -12.7.
Screening Oc1c(N=Nc2ccccc2)sc2ccccc12 returned PPC-1+TRAIL kill 16.6, HSP90 inh 17.8*, HSF1 inhib 29.0, C8 TRAIL sens 44.4, HSP90 confirm 48.4* and FLuc counter 39.1*.
CN(C(=O)CSc1nc(-c2ccccc2)cn1N)C(c1ccccc1)c1ccccc1 was read as PPC-1+TRAIL kill -2.9, HSP90 inh 17.8*, STAT3 blocker -2.9, STAT1 blocker -9.0, HSF1 inhib 20.3, C8 TRAIL sens 5.4, HSP90 confirm -1.1 and FLuc counter -6.5.
CCC(=O)Nc1nc(C)c(-c2csc(Nc3ccccn3)n2)s1 was read as PPC-1+TRAIL kill 8.0, HSP90 inh -7.0, STAT3 blocker -0.9, STAT1 blocker -64.1, HSF1 inhib -10.6 and C8 TRAIL sens 1.0.
`CCOC(=O)CCCCCC(=O)Nc1ccc2c(c1)C(=O)N([C@H](C)CO)C[C@H](C)[C@@H](CN(C)C(=O)Nc1ccccc1)OCCCC[C@@H](C)O2` gave C8 TRAIL sens 10.0.
Screening CNc1ncnc2c1ncn2[C@H]1CN(Cc2cccc3ccccc23)C[C@@H](CO)O1 returned C8 TRAIL sens -7.8.
Screening CCOC(=O)[C@]12CCCC=C1N(Cc1ccc(Cl)cc1Cl)C(=O)[C@H](CC(=O)NCc1cccs1)C2 returned C8 TRAIL sens 6.4.
`COc1ccc(N2CCN(S(=O)(=O)c3cc4c(cc3C)NC(=O)CO4)CC2)cc1` gave HSP90 inh -0.3, HSF1 inhib -8.8 and C8 TRAIL sens 1.7.
C=CCOc1ccc(C2NC(=S)NC3=C2CCc2ccccc23)cc1 (stereo not given) was read as PPC-1+TRAIL kill 12.9, HSP90 inh 20.2*, HSF1 inhib -6.8, C8 TRAIL sens -19.7, HSP90 confirm 42.1* and FLuc counter 51.6*.
COc1cccc(CNC(=O)[C@@H]2CCCN2C(=O)[C@H]2CCCCN2)c1 was read as C8 TRAIL sens -2.5.
For O=c1[nH]c(=O)n(Cc2ccc(Oc3ccccc3)cc2)cc1Br the results were HSP90 inh -3.0, HSF1 inhib -2.8 and C8 TRAIL sens -7.5.
O=C(Nc1ccc(F)c(F)c1)c1ccc2c(c1)OCO2 was read as PPC-1+TRAIL kill 12.0, HSP90 inh 0.2, STAT3 blocker 24.1, STAT1 blocker -41.9, HSF1 inhib 13.3 and C8 TRAIL sens 19.4.
For COCCN(C(=O)CCC(=O)Nc1ccccn1)C(C(=O)NC(C)C)c1ccc(Cl)cc1 (stereo not given) the results were HSP90 inh 83.7*, HSF1 inhib -4.9, C8 TRAIL sens -3.1, HSP90 confirm 0.9 and FLuc counter -4.3.

Assay outcomes from PubChem BioAssay.
